High-throughput results: PubChem, several laboratories
CYP2C9 inh = human CYP2C9 inhibition | 20% of 96,000 active | AID 777 | inhibition, % at 5 µM | CYP2C9 Supersomes, luciferin-H conversion, luminescence;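 active = blocking of liver enzyme CYP2C9 beyond about 50% at 5 µM, limit read from the data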
Target sequence (P11712 whole entry, looked up): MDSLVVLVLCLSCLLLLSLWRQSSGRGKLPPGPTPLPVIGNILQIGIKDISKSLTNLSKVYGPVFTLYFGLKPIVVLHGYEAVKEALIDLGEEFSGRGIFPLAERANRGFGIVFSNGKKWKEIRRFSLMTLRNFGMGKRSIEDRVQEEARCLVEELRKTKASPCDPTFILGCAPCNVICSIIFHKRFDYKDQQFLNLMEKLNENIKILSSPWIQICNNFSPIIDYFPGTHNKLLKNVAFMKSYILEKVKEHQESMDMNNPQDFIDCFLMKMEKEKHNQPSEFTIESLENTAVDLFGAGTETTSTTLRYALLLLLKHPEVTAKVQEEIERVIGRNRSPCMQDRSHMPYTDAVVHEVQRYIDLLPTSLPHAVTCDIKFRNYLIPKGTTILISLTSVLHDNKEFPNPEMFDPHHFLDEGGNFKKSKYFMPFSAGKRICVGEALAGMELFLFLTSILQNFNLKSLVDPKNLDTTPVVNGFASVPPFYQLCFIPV
CYP2C19 act = cytochrome P450 2C19 (human) activation; AID 1025; P33261; activation factor at 5 µM; recombinant CYP2C19, luciferin-H EGE luminescence; stronger effect = higher value; 0 = fully inhibited enzyme, 1 = untreated enzyme; 96,000 tested, under 10 active;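 active = activation factor of at least 2 at 5 µM in the primary screen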;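 note: 0 = wells with 2.5 mM tranylcypromine and 1 = vehicle-only wells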
Measles CPE = protection of cells from measles virus; protection (pct of control), % at 4 µM; AID 841; 1.5% of 140,000 active; Measles virus-infected cells, CPE protection, absorbance; in the data active = protection mostly above about 24%, no sharp cut-off; inactive = mostly below about 26%
CYP2C19 inh = inhibitors of human CYP2C19 | P33261 | CYP2C19 Supersomes, luciferin-H EGE luminescence, 30 min | inhibition, % at 5 µM | 21% of 96,000 active;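 active = CYP2C19 inhibition above a set limit at 5 µM in the primary screen, cut at about 50% in these data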;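 note: plate controls were negative control wells for no effect and 2.5 mM tranylcypromine positive control for full effect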
CYP2C9 act = activators of human CYP2C9; P11712; recombinant CYP2C9, luciferin-H conversion, luminescence; stronger effect = higher value; factor 1 = untreated enzyme, 0 = blocked; activation factor at 5 µM; 1.4% of 96,000 active; AID 1024;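 active = activation factor of 2 or more for CYP2C9 at a 5 µM dose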;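 note: 0 = sulfaphenazole-blocked wells and 1 = vehicle-only wells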
* marks the source's active call; other numbers are inactive results; x = no result given. Compounds with a hit are over-represented: about 22% of the library has one in this group of screens.

SMILES | CYP2C9 inh | CYP2C19 act | Measles CPE | CYP2C19 inh | CYP2C9 act
C=CCN(CC(=O)Nc1c(C)cccc1CC)C(=O)SCCC | 12 | 0.4 | 7 | 65* | 0.9
O=C(NC(=S)Nc1ccccc1N1CCCC1)c1ccc(-c2cccc([N+](=O)[O-])c2)o1 | -5 | 1 | 4 | -1 | 1.1
C=CCn1c(CCC(=O)Nc2ccc(C)c(Cl)c2)nnc1SCC(=O)Nc1ccccc1C | 64* | 0.7 | 7 | 30 | 0.4
CCOC(=O)c1ccc(NC(=O)C2(c3ccc(OC)cc3)CCOCC2)cc1 | 38 | 0.7 | 6 | 33 | 0.6
CCc1ccc(NC(=O)CNC(=O)c2cn(-c3ccccc3OC)c(=O)c3ccccc23)cc1 | 99* | 0 | 14 | 98* | 0
Cc1ccccc1OCC(=O)Nc1cccc(NC(=O)c2ccco2)c1 | 19 | 0.3 | 7 | 72* | 0.8
Cn1nnnc1SCC(=O)Nc1ccccc1N1CCOCC1 | 9 | 0.8 | 11 | 24 | 0.9
CCOC(=O)c1ccc(NS(=O)(=O)c2ccc3c(c2)oc(=O)n3C)cc1 | x | x | 7 | x | x
N#C/C(=C(/O)C(Cl)c1ccccc1)c1nc2ccccc2s1 (configuration not stated) | 77* | 0.4 | 7 | 58* | 0.2
CCc1cc(=O)oc2cc(C)cc(O)c12 | -166 | 0.8 | 12 | 21 | 2.7*
CCc1nnc(NC(=O)CSc2nnnn2-c2cccc(C(=O)OC)c2)s1 | 68* | 0.7 | 1 | 33 | 0.3
Cc1cc(NC(=O)CCC(=O)N(c2ccccc2)C(C(=O)NC2CCCC2)c2ccccc2)no1 (configuration not stated) | x | x | 10 | x | x
COc1cccc(CNn2c(-c3cccc(C)c3)nc3ccccc3c2=O)c1 | 98* | 0 | 17 | 98* | 0
O=C(Nc1nncs1)C1(c2ccccc2)CCCC1 | 41 | 1 | 12 | 5 | 0.6
Cc1ccc(C(=O)COC(=O)c2cc(Cl)nc3ccccc23)cc1C | -104 | 0.8 | 2 | 21 | 2*
O=S(=O)(Cc1ccccc1)NCc1ccccn1 | 9 | 1 | 7 | -2 | 0.9
COC(=O)C1CC(O)CN1C(=O)c1ccco1 (configuration not stated) | -22 | 1.2 | 26 | -23 | 1.2
COC(=O)CNC(c1ccccc1)c1cc(Cl)ccc1NC(=O)c1cccc(Cl)c1 (configuration not stated) | x | x | 2 | x | x
Cc1cccc(C(=O)n2c(=S)nc3ccccn32)c1 | -2 | 0.6 | 3 | 36 | 1
Cc1ccc(CNC(=O)C2CCN(S(=O)(=O)N3CCC4(CC3)OCCO4)CC2)cc1 | x | x | 10 | x | x
Cc1ccc(N(C(=O)Cn2nnc3ccccc32)C(C(=O)NCc2ccco2)c2ccc(C)o2)cc1 (configuration not stated) | 18 | 0.6 | 18 | 39 | 0.8
COc1ccc(OC)c(C2CC(=O)NC(SC)=C2C#N)c1 (configuration not stated) | 64* | 0.5 | 4 | 48 | 0.4
COc1ccc(N2CCN(CC(=O)Nc3c(C)cc(C)cc3C)CC2)cc1 | 26 | 0.9 | 15 | 12 | 0.7
CCCc1[nH][nH]c(=O)c1C(c1ccccc1)C(C#N)C#N (configuration not stated) | 62* | 0.4 | 3 | 58* | 0.4
Clc1ccccc1OCCn1cnc2ccccc21 | 69* | 0.2 | 5 | 80* | 0.3
SMILES | CYP2C9 inh | CYP2C19 act | Measles CPE | CYP2C19 inh | CYP2C9 act
O=C(Cc1ccc(Br)cc1)c1ccc(O)cc1O | 54* | 0.3 | 30 | 71* | 0.5
COc1ccc(NC(C)=O)cc1NC(=O)CSc1nc2ncccc2[nH]1 | 56* | 0.7 | 8 | 29 | 0.4
CC(C)CCCNc1nc(N2CCOCC2)nc(N2CCOCC2)n1 | 25 | 0.7 | 19 | 33 | 0.8
COc1ccc(CCNC(=O)C2CCCN2C(=O)Nc2cccc(C(C)=O)c2)cc1OC (configuration not stated) | -13 | 1 | 6 | -2 | 1.1
COCCCn1c(=NC(=O)c2ccncc2)c(C#N)cc2c(=O)n3cccc(C)c3nc21 | 81* | 0.3 | 5 | 70* | 0.2
Oc1ccc(Br)cc1-c1nc2cnccn2c1NC1CCCCC1 | 91* | 0.2 | 4 | 77* | 0.1
CCS(=O)(=O)N1CCC(C(=O)NCCCN2CCCCCC2)CC1 | -2 | 1.1 | 4 | -12 | 1
CCCCn1cnc2c(cnn2-c2ccc(F)cc2)c1=O | 56* | 0.6 | 8 | 43 | 0.4
COc1ccc(OC)c(C2CC(=O)N3CN(c4ccccc4F)CSC3=C2C#N)c1 (configuration not stated) | 89* | 0.5 | 17 | 47 | 0.1
CCOC(=O)c1cnc(SCC(=O)Nc2sc(C)c(C)c2C#N)nc1N | 62* | 0.8 | 2 | 18 | 0.4
Cc1cc(C)c2[nH]c(=O)c(CN(Cc3cccs3)C(=S)NCC3CCCO3)cc2c1 (configuration not stated) | x | x | 6 | x | x
Cc1nn(-c2ccc(F)cc2)c2sc(C(=O)N3CCCCCC3)cc12 | 68* | 0.3 | 3 | 68* | 0.3
COc1ccc(-c2nc(CS(=O)CC(=O)NCc3cccnc3)c(C)o2)cc1 (configuration not stated) | 62* | 0.5 | 4 | 48 | 0.4
Cc1ccc2cc(CN(C(=O)c3ccco3)c3ccccc3)c(=O)[nH]c2c1 | 22 | 0.8 | 10 | 17 | 0.8
Cc1ccc(S(=O)(=O)N(CC(=O)Nc2ccc(Cl)c([N+](=O)[O-])c2)C2CCCCC2)cc1 | x | x | 5 | x | x
FC(F)(F)c1ccc(Oc2ccc3ccccc3c2Br)nc1 | x | x | 14 | x | x
COc1ccc(/C=C/C(=O)Nc2nc(C)c(C(=O)N(C)C)s2)cc1OC | x | x | 13 | x | x
Cc1cc(NC(=O)CSc2nnc(CNc3ccc(F)cc3)n2C2CCCCC2)no1 | 14 | 1 | 12 | 0 | 0.9
O/C(=C\Sc1nnc(Cc2ccccc2)o1)c1ccc(F)cc1 | 96* | 0.6 | 6 | 36 | 0
CC(C)N(C(=O)CSc1nnc(-c2cc3ccccc3cc2O)n1Cc1ccco1)C(C)C | 62* | 0.6 | 6 | 37 | 0.4
CC(=O)c1cccc(NC2c3ccccc3C(=O)N2Cc2ccc3c(c2)OCO3)c1 (configuration not stated) | 61* | 0.6 | 4 | 38 | 0.4
O=C(c1cccnc1)N1CCN(S(=O)(=O)c2ccc3ccccc3c2)CC1 | 36 | 0.7 | 6 | 33 | 0.6
COc1cc(/C=N/O)cc(Cl)c1OC | x | x | 12 | x | x
O=C(Nc1cccc(Cl)c1)C1CCCN(S(=O)(=O)c2cnc[nH]2)C1 (configuration not stated) | 96* | 0 | 1 | 95* | 0
Cc1cc(C(=O)CSc2nnnn2-c2ccccc2)c(C)n1-c1ccc2c(c1)OCO2 | x | x | 6 | x | x
c1ccc(SCc2nc(-c3ccncc3)no2)cc1 | 83* | 0 | 25 | 96* | 0.2
Cc1cccc(CSc2nc3c(c(-c4cccs4)c2C#N)CN(C)CC3)c1 | x | x | 11 | x | x
CN(C)S(=O)(=O)c1ccc(S(=O)(=O)N(CC(=O)Nc2ccccc2)Cc2ccco2)cc1 | 38 | 0.9 | 4 | 12 | 0.6
